Records with an inconclusive call do not appear. Calls of active or inactive are those of the source. Unless noted, the call rests on the fitted dose curve; in most records, active means well fitted curve in the direction sought with a large enough effect; inconclusive means small, poorly fitted or top-dose-only effect, or another doubt; inactive means no such curve, though single readings can be large; an effect the other way counts as inactive or inconclusive.

Assay [1] deals with Lysosomal acid glucosylceramidase (Homo sapiens) (UniProt P04062). The experiment in a line: Glucocerebrosidase-p2 (AID 348; in the data active means potency below about 10 µM; further: potency means the concentration at half of the fitted maximal effect). As to conditions: purified GBA, blue fluorogenic substrate, 40 min. Put shortly: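 Normal human glucocerebrosidase (0.2 nM) with blue fluorogenic substrate (80 uM final) in citrate/phosphate pH 5.9 with 10mM sodium taurocholate, 0.01% tween-20; 40 min RT, NaOH/glycine stop; fluorescence Ex 365/Em 440; AC50 from a titration from 0.6 nM upwards.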
Lysosomal acid glucosylceramidase (Homo sapiens), sequence (P04062 whole entry, looked up): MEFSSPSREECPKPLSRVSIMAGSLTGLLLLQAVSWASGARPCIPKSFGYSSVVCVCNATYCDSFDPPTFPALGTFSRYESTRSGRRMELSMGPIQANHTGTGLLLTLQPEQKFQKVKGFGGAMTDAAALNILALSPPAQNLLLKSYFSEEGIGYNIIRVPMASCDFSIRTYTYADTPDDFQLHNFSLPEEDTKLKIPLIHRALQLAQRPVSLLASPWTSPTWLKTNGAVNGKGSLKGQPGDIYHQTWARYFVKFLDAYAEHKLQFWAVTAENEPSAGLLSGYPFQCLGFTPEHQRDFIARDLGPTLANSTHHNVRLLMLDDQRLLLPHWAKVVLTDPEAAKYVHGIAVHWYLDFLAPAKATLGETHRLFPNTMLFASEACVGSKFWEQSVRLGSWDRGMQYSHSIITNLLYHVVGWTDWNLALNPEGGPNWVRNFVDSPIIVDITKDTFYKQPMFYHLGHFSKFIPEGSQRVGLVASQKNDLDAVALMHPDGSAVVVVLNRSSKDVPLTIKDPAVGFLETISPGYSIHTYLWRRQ

Assay [2] is described as follows: AP1 Signaling Pathway (AID 357; active means well fitted curve in either direction with a large enough effect, not every such curve was filed as active;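 further: ME-180 reporter cells stimulated with EGF at its EC50 level; on the % scale 0 is the no-effect control and ±100 the full control effect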). As to conditions: ME-180 AP-1-bla reporter, EGF-induced, beta-lactamase ratio, 5 h; at 7.69 µM (top of the series) unless noted. Put shortly: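 Beta-lactamase reporter under AP-1 response element, ME-180 background. Stimulus: EC50 EGF. Compound exposure 5 h, 37 °C. Detection: CCF4, 2.5 h RT, 460/530 nm. Values: AC50 from titration.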

For assay [3], the target named is Cytochrome P450 1A2 (Homo sapiens) (UniProt P05177). The assay can be described thus: p450-cyp1a2 (AID 410; calls by dose curve; further: potency means the concentration at half of the fitted maximal effect). Summed up:
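20nM CYP1A2, 100uM Luciferin-ME (=Km), 100mM KPO4; cpd 10 min RT; +NADPH regen, 60 min RT; stop/detect 20 min; luminescence. Normalized to furafylline 57 uM = full inhibition.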

Assay [4] in a line: NFAT Signaling Pathway (AID 444; active means well fitted curve in either direction with a large enough effect, not every such curve was filed as active;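 further: carbachol stimulus at about its EC50 of 1 µM final; on the % scale 0 is the no-effect control and ±100 the full control effect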). The following applies: Jurkat NFAT-bla M1, carbachol, beta-lactamase ratio, 5 h; at 7.69 µM (top of the series) unless noted. Put shortly:
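Read-out: CCF4 FRET ratio (460 nm/530 nm) after 1 h RT dye loading, used for %activity and AC50 from titration series. Cells: Jurkat NFAT-β-lactamase/M1 line, treated with compound plus 1 uM carbachol for 5 h, 37 °C.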

The nature of assay [5]: Stat Signaling Pathway (AID 446; active means well fitted curve in either direction with a large enough effect, not every such curve was filed as active;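 further: ME-180 cervical cancer cells given 40 pM IL-6 alongside compound; SIE-controlled beta-lactamase reporter measured as 460/530 nm FRET emission ratio; on the % scale 0 is the no-effect control and ±100 the full control effect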). The following applies: ME-180 SIE beta-lactamase reporter, IL-6 stimulated, 5 h; at 7.69 µM (top of the series) unless noted. Summed up:
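Emission at 460 and 530 nm (excitation 405 nm) reports SIE-controlled beta-lactamase in ME-180 cells. Cells received compound with 40 pM IL-6 for 5 hrs at 37 C; data scaled between 300 pM IL-6 and 125 nM JAK-inhibitor controls.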

In assay [6] the target is Glucocorticoid receptor (Homo sapiens) (UniProt P04150). The experiment in a line: GR-GFP Redistribution (AID 450;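 active means compounds whose dose series gives a full or clear partial fitted curve of increased nuclear translocation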; further: potency means the concentration at half of the fitted maximal effect). The following applies: U2OS GR-GFP nuclear translocation, laser cytometry, 2 h.
Glucocorticoid receptor (Homo sapiens), sequence (P04150 whole entry, looked up, the tested form may be a part): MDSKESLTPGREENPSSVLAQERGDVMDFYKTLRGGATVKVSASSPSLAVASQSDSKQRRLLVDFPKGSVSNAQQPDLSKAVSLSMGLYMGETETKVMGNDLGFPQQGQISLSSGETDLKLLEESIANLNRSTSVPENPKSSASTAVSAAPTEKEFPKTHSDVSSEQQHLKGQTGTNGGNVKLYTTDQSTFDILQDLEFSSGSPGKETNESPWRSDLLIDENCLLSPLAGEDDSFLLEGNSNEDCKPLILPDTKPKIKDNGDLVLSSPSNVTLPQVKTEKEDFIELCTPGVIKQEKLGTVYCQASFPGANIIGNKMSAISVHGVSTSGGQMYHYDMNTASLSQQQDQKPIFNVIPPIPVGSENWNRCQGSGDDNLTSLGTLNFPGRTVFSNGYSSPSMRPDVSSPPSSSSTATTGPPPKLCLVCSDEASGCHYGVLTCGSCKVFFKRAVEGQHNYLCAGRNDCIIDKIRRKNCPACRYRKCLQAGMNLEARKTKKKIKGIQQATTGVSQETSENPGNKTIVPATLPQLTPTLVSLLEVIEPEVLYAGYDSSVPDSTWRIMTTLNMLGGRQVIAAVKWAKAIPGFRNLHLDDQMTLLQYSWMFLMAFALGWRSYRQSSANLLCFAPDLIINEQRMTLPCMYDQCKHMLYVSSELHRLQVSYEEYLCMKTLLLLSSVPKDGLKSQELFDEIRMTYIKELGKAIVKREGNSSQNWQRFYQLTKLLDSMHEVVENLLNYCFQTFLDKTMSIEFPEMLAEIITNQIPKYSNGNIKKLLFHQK
The target is the same in assay [7]. The experiment in a line: GR-EFC Redistribution (AID 451; calls by dose curve; further: potency means the concentration at half of the fitted maximal effect). The following applies: CHO-K1 GR-EFC translocation, beta-gal luminescence, 2 h. Summed up: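 Translocation of GR-ED fusion to nuclear EA restores b-gal, read by luminescence after 1 h room-temperature detection. Engineered CHO-K1 biosensor cells, 1,000/well, exposed 2 h at 37 C to titrations up to 46 uM final.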

In assay [8] the target is Mitogen-activated protein kinase 10 (Mus musculus) (UniProt Q61831). The experiment in a line: JNK3 AlphaScreen Assay (AID 530; active means well fitted curve in either direction with a large enough effect, not every such curve was filed as active;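 further: kinase came from lysate of stimulated human HepG2 cells; signal reports phosphorylation of biotinylated GST-cJun 1-79 at Ser73 with 10 µM ATP; on the % scale 0 is the no-effect control and ±100 the full control effect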). Summed up:
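Kinase buffer: 20 mM Tris-HCl pH 7.6, 10 mM MgCl2, 1 mM DTT, 0.1 mM Na3VO4, 0.01% Tween-20; ATP 10 uM. Substrate biotin-GST-cJun(1-79), enzyme from activated HepG2 lysates. Detection by Ser73 phospho-antibody AlphaScreen.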

Assay [9] addresses 3',5'-cyclic-AMP phosphodiesterase 4B (Homo sapiens) (UniProt Q07343). The experiment in a line: qHTS Assay for Inhibitors of PDE-IV (AID 607; active means well fitted activation curve with a large enough effect in the main read-out, with a control signal flat, not every such curve was filed as active; further: % of control where 0% means no effect). Put shortly: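 The readout is membrane depolarisation from a cAMP-sensing CNG channel, detected with a potential dye at ex 535/em 590. Cells were HEK293-derived (endogenous PDE-IV) at 1000 cells/well, titrated up to 22.9 uM final.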
The target in assay [10] is Cytochrome P450 3A4 (Homo sapiens) (UniProt P08684). The assay can be described thus: qHTS Assay for Inhibitors and Substrates of Cytochrome P450 3A4 (AID 884). Further: potency means the concentration at half of the fitted maximal effect; nearly all actives have a fitted effect of over 50% in size. Put shortly:
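Luminescent readout of luciferin produced by CYP3A4 (20 nM) dealkylation of Luciferin-PPXE, 25 uM (its KM). NADPH-driven reaction ran 60 min at RT after 10 min compound preincubation; data scaled to 57 uM ketoconazole as 100% inhibition.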

Assay [11] has the same target. The assay can be described thus: qHTS Assay for Activators of Cytochrome P450 3A4 (AID 885). Further: nearly all actives have a fitted effect of over 65% in size. Put shortly: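 Activators are scored by enhanced luminescence from CYP3A4 conversion of luciferin-PPXE (25uM, equal to KM) to luciferin, after 60 min at RT with an NADPH-regenerating system.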
The nature of assay [12]: qHTS Assay for Lipid Storage Modulators (AID 1519; calls by dose curve). The following applies: Drosophila S3 cells, BODIPY lipid droplet/cell ratio, laser cytometry, cells loaded with oleic acid; for activity change, negative = inhibition: at 57.5 µM (top of the series). Summed up:
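Cells seeded at 5,000 per well were treated with compounds over a concentration series and loaded with oleic acid (400 uM, as added). Lipid droplet fluorescence (488 nm excitation, 500-530 nm channel) was read by laser-scanning cytometry and normalized to 20 uM Triacsin C.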

The target of assay [13] is Ubiquitin carboxyl-terminal hydrolase 1 (Homo sapiens) (UniProt O94782). The assay can be described thus: Inhibitors of USP1/UAF1: Pilot qHTS (AID 504865). Further: nearly all actives have a fitted effect of over 35% in size. Further: potency means the concentration at half of the fitted maximal effect. Put shortly: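 Deubiquitinase activity followed as kinetic rhodamine fluorescence release from 150 nM Ub-Rho. 1 nM USP1/UAF1 with compound, after 15 min room-temperature preincubation, in HEPES pH 7.8 buffer containing TCEP, EDTA, BSA and Tween-20.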
Ubiquitin carboxyl-terminal hydrolase 1 (Homo sapiens), sequence (O94782 whole entry, looked up): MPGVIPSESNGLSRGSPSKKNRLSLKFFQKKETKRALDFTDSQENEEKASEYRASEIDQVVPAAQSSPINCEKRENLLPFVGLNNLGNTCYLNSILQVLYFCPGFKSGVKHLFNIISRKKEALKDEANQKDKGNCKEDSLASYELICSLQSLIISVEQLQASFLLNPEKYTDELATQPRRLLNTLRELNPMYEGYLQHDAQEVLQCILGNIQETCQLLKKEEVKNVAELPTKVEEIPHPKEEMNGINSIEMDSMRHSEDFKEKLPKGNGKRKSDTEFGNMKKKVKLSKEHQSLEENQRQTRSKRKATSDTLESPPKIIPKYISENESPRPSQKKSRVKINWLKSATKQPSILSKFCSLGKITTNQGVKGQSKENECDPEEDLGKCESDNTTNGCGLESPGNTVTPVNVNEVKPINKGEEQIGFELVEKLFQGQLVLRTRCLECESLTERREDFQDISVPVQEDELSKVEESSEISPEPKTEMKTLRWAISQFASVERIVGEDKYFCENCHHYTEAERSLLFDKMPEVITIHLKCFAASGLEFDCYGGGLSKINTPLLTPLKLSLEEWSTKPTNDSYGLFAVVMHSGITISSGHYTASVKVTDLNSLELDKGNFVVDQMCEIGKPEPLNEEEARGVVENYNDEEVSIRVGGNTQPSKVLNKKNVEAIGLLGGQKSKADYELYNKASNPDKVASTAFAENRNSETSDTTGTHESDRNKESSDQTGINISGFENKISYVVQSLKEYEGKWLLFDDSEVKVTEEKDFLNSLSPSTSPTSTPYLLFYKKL

The nature of assay [14]: Primary qHTS for small molecule stabilizers of the endoplasmic reticulum resident proteome: Secreted ER Calcium Modulated Protein (SERCaMP) assay (AID 1508630). Further: on the % scale 0 is the no-effect control and ±100 the full control effect. Put shortly:
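The SH-SY5Y reporter protocol was run at 3 concentrations up to 38.3 uM (primary) or 11 concentrations (follow-up): 16 h compound, 100 nM thapsigargin for 4 h, then extracellular luciferase luminescence.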

Assay [15] in a line: qHTS Assay for Identification of Small Molecule Agonists for Hypoxia Response Element Signaling Pathway (AID 914; active means well fitted activation curve with a large enough effect in the signal ratio, with a control signal flat, not every such curve was filed as active; the % refers to the signal ratio; further: potency means the concentration at half of the fitted maximal effect; on activation: % of control where 0% means no effect). As to conditions: ME-180 (cervical carcinoma) HRE-bla reporter, beta-lactamase ratio, CoCl2, 17 h; activation: stronger effect = higher value. Put shortly: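 In Opti-MEM containing 0.5% dialyzed FBS and 10 mM HEPES, ME-180 HRE-bla cells received a compound titration and EC50 CoCl2. They were incubated 17 hours, then CCF4-loaded 2.5 hours at room temperature before ratio reading.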

The target in assay [16] is Dual specificity protein kinase CLK4 (Homo sapiens) (UniProt Q9HAZ1). The experiment in a line: qHTS Assay for Inhibitors of CDC-like Kinase 4 (ADP-FP Assay) (AID 1795).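 Further: recombinant human CLK4 phosphorylating RS repeat peptide at 1 µM ATP; on the % scale 0 is the no-effect control and ±100 the full control effect; nearly all actives have a fitted effect of over 60% in size.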 Put shortly:
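Kinase activity was measured as ADP production using Transcreener orange tracer (4 nM) and ADP antibody (1 ug/mL) fluorescence polarization, with ADP calculated from a calibration curve. The 1 h reaction contained 6.25 nM Clk4, 1 uM ATP and 100 uM RS peptide at pH 7.5 with Mg2+.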

Assay [17] is described as follows: Confirmation and Secondary Assay for Modulators of Hemoglobin Beta Chain Splicing at IVS2 654 locus (AID 910).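 Further: HeLa cells stably carrying EGFP split by mutant beta-globin IVS2-654 intron; per-well total GFP intensity by laser scanning cytometry after 2-day treatment; % of control where 0% means no effect.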 Summed up: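 Readout: per-well total peak green fluorescence (488 nm ex, 500–520 nm em) from objects 5–250 µm, reflecting correct splicing of an EGFP-654 reporter. Compounds were applied for 2 days at 37 °C to overnight-plated HeLa EGFP-654 cells; controls were DMSO and 500 nM IVS2-654 PNA.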

A short description of assay [18]: Confirmation and Secondary Assay for Modulators of Hemoglobin Beta Chain Splicing at IVS2 705 locus (AID 930).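 Further: HeLa cells stably expressing the EGFP-705 splicing reporter; GFP fluorescence per well restored by corrected splicing of the IVS2-705 intron in EGFP; % of control where 0% means no effect.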 Put shortly:
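Per-well GFP, captured at 1 x 8 µm resolution with 488 nm excitation, served as the read-out for HeLa EGFP-705 cells incubated 2 days with test compound versus DMSO.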

The mark [19] stands for this setting: measured here: cell count channel max response.
Where [20] appears, read: measured here: lipid channel max response.

Dual specificity protein kinase CLK4 (Homo sapiens), sequence (Q9HAZ1 whole entry, looked up): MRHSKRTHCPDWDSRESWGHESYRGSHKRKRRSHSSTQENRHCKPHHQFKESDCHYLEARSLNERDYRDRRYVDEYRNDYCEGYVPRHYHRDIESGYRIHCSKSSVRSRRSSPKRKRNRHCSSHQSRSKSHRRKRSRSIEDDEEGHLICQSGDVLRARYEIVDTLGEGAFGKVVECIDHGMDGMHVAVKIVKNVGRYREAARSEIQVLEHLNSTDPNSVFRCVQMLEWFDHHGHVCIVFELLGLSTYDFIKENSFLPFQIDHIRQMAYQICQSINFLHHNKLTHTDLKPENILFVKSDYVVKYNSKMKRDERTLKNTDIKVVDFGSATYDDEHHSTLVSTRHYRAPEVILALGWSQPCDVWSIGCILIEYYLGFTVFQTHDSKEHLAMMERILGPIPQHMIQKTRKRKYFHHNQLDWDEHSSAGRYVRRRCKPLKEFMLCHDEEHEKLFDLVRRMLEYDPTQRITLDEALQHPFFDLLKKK
Cytochrome P450 3A4 (Homo sapiens), sequence (P08684 whole entry, looked up): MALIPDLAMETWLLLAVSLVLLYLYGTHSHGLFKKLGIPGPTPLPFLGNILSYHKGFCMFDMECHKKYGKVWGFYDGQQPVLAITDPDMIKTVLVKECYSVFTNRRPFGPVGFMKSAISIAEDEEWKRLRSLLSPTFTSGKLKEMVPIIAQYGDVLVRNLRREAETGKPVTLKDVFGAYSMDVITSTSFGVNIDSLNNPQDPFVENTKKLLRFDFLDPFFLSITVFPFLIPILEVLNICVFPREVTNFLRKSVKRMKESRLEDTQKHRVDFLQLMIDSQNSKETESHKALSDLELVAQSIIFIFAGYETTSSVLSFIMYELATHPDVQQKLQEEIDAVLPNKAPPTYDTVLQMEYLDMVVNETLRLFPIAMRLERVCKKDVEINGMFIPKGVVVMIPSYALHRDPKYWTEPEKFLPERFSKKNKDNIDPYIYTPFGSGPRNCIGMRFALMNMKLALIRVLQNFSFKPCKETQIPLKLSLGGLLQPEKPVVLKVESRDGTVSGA
3',5'-cyclic-AMP phosphodiesterase 4B (Homo sapiens), sequence (Q07343 whole entry, looked up): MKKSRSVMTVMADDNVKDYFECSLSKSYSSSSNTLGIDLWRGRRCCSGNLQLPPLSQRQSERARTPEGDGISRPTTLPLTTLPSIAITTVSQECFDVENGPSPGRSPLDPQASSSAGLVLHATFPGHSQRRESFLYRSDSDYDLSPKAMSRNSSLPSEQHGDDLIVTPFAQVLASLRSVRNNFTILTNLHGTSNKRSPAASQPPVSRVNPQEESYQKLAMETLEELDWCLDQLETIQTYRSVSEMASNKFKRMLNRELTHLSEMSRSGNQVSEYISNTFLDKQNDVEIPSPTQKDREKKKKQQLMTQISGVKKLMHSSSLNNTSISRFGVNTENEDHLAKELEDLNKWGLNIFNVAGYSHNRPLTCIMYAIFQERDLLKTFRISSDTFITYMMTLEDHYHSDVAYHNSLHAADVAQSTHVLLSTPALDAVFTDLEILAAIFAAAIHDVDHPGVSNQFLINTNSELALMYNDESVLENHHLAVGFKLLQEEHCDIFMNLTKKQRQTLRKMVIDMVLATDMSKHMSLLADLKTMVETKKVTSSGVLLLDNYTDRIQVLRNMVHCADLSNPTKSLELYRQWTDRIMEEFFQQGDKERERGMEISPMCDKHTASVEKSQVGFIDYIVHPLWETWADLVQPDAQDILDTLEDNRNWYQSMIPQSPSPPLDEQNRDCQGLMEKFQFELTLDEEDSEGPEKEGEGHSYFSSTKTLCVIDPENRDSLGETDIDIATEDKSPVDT
Cytochrome P450 1A2 (Homo sapiens), sequence (P05177 whole entry, looked up): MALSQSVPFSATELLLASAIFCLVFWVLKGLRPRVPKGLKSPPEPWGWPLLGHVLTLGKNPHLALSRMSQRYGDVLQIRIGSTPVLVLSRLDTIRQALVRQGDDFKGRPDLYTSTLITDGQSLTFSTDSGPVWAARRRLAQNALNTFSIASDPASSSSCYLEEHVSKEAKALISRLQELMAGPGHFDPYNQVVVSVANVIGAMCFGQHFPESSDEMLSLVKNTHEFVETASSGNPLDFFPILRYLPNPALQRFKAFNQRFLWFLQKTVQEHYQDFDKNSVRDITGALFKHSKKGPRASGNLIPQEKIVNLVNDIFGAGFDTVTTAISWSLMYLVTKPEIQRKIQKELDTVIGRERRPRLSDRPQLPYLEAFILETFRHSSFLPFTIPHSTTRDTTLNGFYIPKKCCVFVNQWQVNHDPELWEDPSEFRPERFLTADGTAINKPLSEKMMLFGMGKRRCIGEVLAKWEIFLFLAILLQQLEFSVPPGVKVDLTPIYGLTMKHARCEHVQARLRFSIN

Consider `c1ncc(-c2ccoc2)c(NC2CC2)n1`, for which the Potency is > 11.4 µM (inactive) in assay [1]; 15.8 µM (active) in assay [3]; > 46 µM (inactive) in assay [6]; > 46 µM (inactive) in assay [7]; 7.94 µM (active) in assay [10]; 28.2 µM (active) in assay [13]. For the same compound, the figures for the activity change, negative = inhibition in assay [2], in assay [4] and in assay [12] were 16.6% (inactive), 5.32% (inactive) and 3.62% (inactive), respectively. In addition, in [5], the activity, negative = inhibition is 4.55% (inactive). For the same compound, the outcome in [8] was inactive. In addition, the Potency result in assay [9], in assay [11] and in assay [14] was “inactive” throughout. Also, the values for the max response in assay [12] (setting [19]) and in assay [12] (setting [20]) were 21.6% and 22.6%, respectively.
Take `O=c1c(-c2cc(F)cc(F)c2)nc2cnc(N3CCNCC3)nc2n1C1CC1`: the Potency in assay [1] is > 11.4 µM (inactive); in assay [3], 3.16 µM (active); in assay [6] it was > 9.22 µM (inactive); in assay [7], > 46 µM (inactive); in assay [15], 2.51 µM (active). The result in assay [8] was inactive. The Potency result in assay [9], in [11], in assay [16] and in assay [14] was “inactive” each time. Besides, in assay [12], the activity change, negative = inhibition was 2.24% (inactive). Also, the max response in [12] (setting [19]) amounted to 4.49%; in [12] (setting [20]) it was 4.55%.
As for `CN(C)c1ccc(-c2nc(NCCN3CCOCC3)c3ccccc3n2)cc1`, the activity change, negative = inhibition was 1.67% (inactive) in assay [2], -21.3% (inactive) in [4] and 3.01% (inactive) in assay [12]. In addition, the Potency is 7.94 µM (active) in assay [3] and > 46 µM (inactive) in assay [7]. Besides, the compound was classed as inactive in assay [8]. Further, the Potency result in assay [9], in [11], in assay [16], in assay [13] and in assay [14] was “inactive” throughout. The max response in assay [12] (setting [19]) was 9.82%; in assay [12] (setting [20]) it was 10.9%.
Consider `Cn1c(=O)c(-c2cccs2)nc2cncnc21`, for which the activity change, negative = inhibition in [2] is 16% (inactive); in [4] it was 2.85% (inactive); in assay [12] it was 2.77% (inactive). In addition, the Potency was 1.26 µM (active) in [3], > 9.22 µM (inactive) in [6], > 46 µM (inactive) in assay [7] and 7.94 µM (active) in assay [10]. The activity, negative = inhibition in assay [5] was -17.1% (inactive). In addition, in assay [8], the outcome was inactive. Besides, the Potency entry in assay [9], in [11], in [16], in assay [13] and in assay [14] was “inactive” throughout. Also, the results for the max response in [12] (setting [19]) and in assay [12] (setting [20]) were 18.7% and 19.2%, respectively.
`COc1ccc(-c2nc3cnc(Nc4cccc(OC)c4)nc3n(C)c2=O)cc1`: the values for the Potency in [1], in assay [6] and in assay [7] were > 11.4 µM (inactive), > 9.22 µM (inactive) and > 46 µM (inactive), respectively. Also, the activity change, negative = inhibition in assay [2] was -11.9% (inactive); in [4] it was -14.3% (inactive); in assay [12], 1.51% (inactive). Further, the activity, negative = inhibition in assay [5] was 0.85% (inactive). The compound was called inactive in assay [8]. The Potency entry in [9], in assay [16], in assay [13] and in assay [14] was “inactive” in each case. Moreover, the results for the max response in assay [12] (setting [19]) and in assay [12] (setting [20]) were 2.29% and 2.92%, respectively.
In the case of `CN(C)c1ccnc(-c2cccc(NS(C)(=O)=O)c2)n1`, the Potency in assay [1] was > 11.4 µM (inactive); in assay [3], 1.58 µM (active); in assay [6], > 46 µM (inactive); in [7] it was > 46 µM (inactive). The results for the activity change, negative = inhibition in assay [2], in [4] and in assay [12] were -6.35% (inactive), 0.933% (inactive) and 11.6% (inactive), respectively. In addition, in assay [5], the activity, negative = inhibition is 3.11% (inactive). For the same compound, the outcome in [8], in [17] and in assay [18] was inactive. Besides, the Potency entry in [9], in assay [11], in assay [13] and in assay [14] was “inactive” throughout. Further, the values for the max response in assay [12] (setting [19]) and in [12] (setting [20]) were 7.48% and 20%, respectively.
Consider `COc1ccc(Oc2ncc3nc(-c4ccc(OC)cc4)c(=O)n(C4CC4)c3n2)cc1`, for which the Potency in assay [1] was > 11.4 µM (inactive); in [6], > 9.22 µM (inactive); in [7], > 46 µM (inactive). The activity change, negative = inhibition in [2] is -17.1% (inactive); in [4], 18.7% (inactive); in assay [12] it was -0.219% (inactive). Besides, the activity, negative = inhibition in assay [5] was -1.53% (inactive). Further, the compound was classed as inactive in assay [8]. Also, the Potency entry in assay [9], in assay [16], in assay [13] and in assay [14] was “inactive” each time. Moreover, the activation in assay [15] was 12.9% (inactive). Also, the max response is 4.42% in assay [12] (setting [19]) and -0.829% in assay [12] (setting [20]).

For the origin of these results see PubChem BioAssay (NCATS).
